Experimental data reported in ChEMBL document CHEMBL3988442, “University of Dundee, Small-Polar-MMV Screening Library” (2021).
Out of some 48,000 compounds screened, about 13,000 (27%) showed an effect of 50% or more. This is one part of the list.

The compounds below were run on Wolbachia pipientis (assay: Anti-Wolbachia Cell-Based Screen). Conditions: 5 µM.
Format: functional
Design: scale not given: in the data most compounds retested in dose-response had high values

Structure (SMILES) | Percent Effect [%]
Nc1nccc(C2CCCN2CCc2ccccc2)n1 (stereo unspecified) | 168.1
COc1ccc(CCNC(=O)CN2CCOCS2(=O)=O)cc1 | -7.481
Cn1cnnc1S(=O)(=O)C1CCN(C(=O)c2ccco2)CC1 | 9.772
C[C@H]1CN2C[C@H](O)CC2CN1Cc1ccc2nccnc2c1.Cl (stereo partly specified) | 75.9
COc1ccc(OC)c(CNC2CCCc3nc(N(C)C)ncc32)c1 (stereo unspecified) | 105.7
O=C(Cn1nc(-c2ccc(F)cc2)oc1=O)NCC1CCCO1 (stereo unspecified) | -3.643
Cc1cnn(CCNCC(O)COc2ccc(C#N)cc2)c1 (stereo unspecified) | -2.958
O=C(O)C(F)(F)F.c1ncn(Cc2cn3c(n2)CN(CC2CCCCC2)CC3)n1 | -9.983
Cc1oc(-c2ccco2)nc1CN1CCc2cnc(C(C)C)nc2C1 | 92.73
OCc1ccc(-c2c(-c3ccccc3)ncn2CCN2CCOCC2)o1 | 6.374
Cc1cccc(C(=O)N2CCCN(CCCSCC#N)CC2)c1 | 95.07
CCOc1cc(C)nc(N2CCN(C(=O)c3ccnn3C)CC2)n1 | 4.776
O=C(Nc1ccccc1OC(F)(F)F)C1CCS(=O)(=O)C1 (stereo unspecified) | 4.045
CC(C)c1cc2c(O)nc(CSCC(=O)O)nc2s1 | 30.38
CC(C)OCCC1CCCCN1S(=O)(=O)c1cnn(C)c1 (stereo unspecified) | -6.246
CNC(=O)[C@H]1C[C@H]2OCC[C@H]2N(Cc2cccc3ccccc23)C1.O=C(O)C(F)(F)F | 25.43
Cc1cc(C(=O)NCC(C)N2CCc3ccccc32)on1 (stereo unspecified) | 128.5
Cc1nsc(N2CCCN(C(=O)c3ccc4[nH]ccc4c3)CC2)n1 | -10.99
Cc1cn2c(=O)c(-c3ccnc(N(C)C4CCCCC4)n3)cnc2s1 | 84.88
CN1CCc2nnc(C3CCCN3S(=O)(=O)c3ccc(F)cc3)n2CC1 (stereo unspecified) | 101.3
Cc1ccccc1-n1cc(-c2ccnc(N3CCCC(CN)C3)n2)cn1 (stereo unspecified) | 108.9
Cc1ccc(S(=O)(=O)NC(=O)c2cccc3c2OCCO3)c(C)c1 | -13.25
CN(C)CC1(O)CCN(C(=O)c2cnc(-c3cccnc3)nc2)C1 (stereo unspecified) | -2.107
O=C(Nc1ccc(Cl)cn1)c1cncc(C2CCNCC2)n1 | 119.3
Cc1cccc(-c2nnn3c2COC(CNC(=O)N2CCCC2)C3)c1 (stereo unspecified) | 9.642
Cc1ccc(NC(=O)C2=CN=S=N2)cc1 | -3.511

Structure (SMILES) | Percent Effect [%]
O=C(O)C(F)(F)F.O=C(O)C(F)(F)F.O=C(c1ccnnc1)N1CCN(Cc2ccncc2)c2ncccc2C1 | 96.92
O=C(O)C(F)(F)F.O=C([C@H]1CN(CCc2ccccc2)C[C@H]2OCC[C@@H]12)N1CCCO1 | -7.584
CCc1nc(-c2cccc(C(=O)O)c2)no1 | 110.9
CN(C(=O)NCc1ccncc1)C1CCN(c2ccccc2)C1=O (stereo unspecified) | -1.353
CC(C)C(NC(=O)NCCNc1ncccn1)c1cccs1 (stereo unspecified) | 99.08
CC(C)c1cc(NCC(C)N2CCCC2)n2nccc2n1 (stereo unspecified) | -22.52
CO[C@H]1C[C@@H]2CN(C(=O)c3n[nH]c4c3CCCC4)C[C@@H]2C1 | 95.28
O=C(c1ncoc1C1CCCO1)N1CCCC2(CCCCC2)C1 (stereo unspecified) | -7.896
COC(=O)c1ccc(Cn2cccc(C(F)(F)F)c2=O)s1 | -1.829
O=C(CN1CCOCS1(=O)=O)NCc1ccccc1 | -2.644
Cc1ccc(CN2C[C@@H](c3ccccc3)[C@@]3(CCNC3=O)C2)o1 | 33.3
CCN(CC1CCOC1)C(=O)c1cccnc1N1CCOCC1 (stereo unspecified) | -1.739
CC1(C)CN(C(=O)CC2CCC2)C[C@]1(C)O | 6.618
CCC(NC(=O)c1cccc2cc[nH]c12)C(=O)N1CCOCC1 (stereo unspecified) | 1.714
Cn1ncnc1CCNC(=O)c1cc(Cl)c(Cl)n1C | -10.92
CC(=O)NCC1CCN(CC2CCOc3ccccc3C2)CC1 (stereo unspecified) | 6.943
O=C(N1CCCC1)N1CCC[C@]2(C[C@@H](OCc3ccncc3)CO2)C1.O=C(O)C(F)(F)F | -0.7527
OCCN(Cc1ccccc1)Cc1nc(-c2ccc3c(c2)OCO3)no1 | 99.41
COCc1ccc(C(=O)N2CCc3c(ncnc3N3CCOCC3)C2)o1 | -21.39
CC(O)c1cccc(N2CCC3(CC2)Nc2ccccc2NC3=O)n1 (stereo unspecified) | 0.04909
COc1cc(C(C)=O)ccc1OCC(=O)N(CC(C)C#N)C1CC1 (stereo unspecified) | -5.755
CCOCC1CN(Cc2ccc(OC)cc2)Cc2nn(C)cc21.O=C(O)C(F)(F)F (stereo unspecified) | 11.5
CCNC(=O)COc1ccccc1N1CCCC(C)C1 (stereo unspecified) | -0.1998
O=C(c1cccnc1OCC(F)(F)F)N1CCCn2ncnc21 | -8.478
Cc1cc(C)n(CNc2nonc2C(N)=O)n1 | 109.2
CCn1cnnc1CCNCc1c[nH]nc1-c1ccc(F)cc1 | -1.595

Structure (SMILES) | Percent Effect [%]
CCC(CC)NC(=O)c1cncc(Br)c1 | 15.73
NC(=O)C1CCN(C(=O)C2SCCc3sccc32)CC1 (stereo unspecified) | -9.27
Cc1cnn(CC2CCCCN2c2nn3cc(C)nc3s2)c1 (stereo unspecified) | 94.21
CN(C)C(=O)c1cc2ncc(C(=O)NC3CCCC3)cc2n1C | 130.7
Cc1ccc(C(=O)NCCCN(C)S(C)(=O)=O)cc1-n1cccc1 | 108.6
CCC(CCNCc1cnc(C2CCC2)s1)N1CCCC1=O (stereo unspecified) | 3.115
CCOCCN1CCN(Cc2nnc(C3CC3)o2)CC1CC (stereo unspecified) | 2.687
CC(Cc1ccco1)NC(=O)NCc1ncnn1C (stereo unspecified) | 9.946
CCc1nc(C)c(C(=O)NCCNc2ncccn2)s1 | -5.791
CN1C[C@@H]2CN(C(=O)NCc3cccc(F)c3)CCC[C@]2(C(=O)O)C1.O=C(O)C(F)(F)F | -0.5828
Cc1ccc(NC(=O)c2ccc(CC3CC(=O)NC3=O)cc2)cc1O (stereo unspecified) | -14.91
Cc1ccccc1CN(CCO)Cc1ncc[nH]1 | -0.936
CCN(C)C(=O)c1ccnn1-c1ccc2ccccn12 | -2.565
O=C(Cc1ccsc1)N1CCC(c2n[nH]c3nccnc23)CC1 | 72.86
CN(Cc1cnn(C)c1)S(=O)(=O)N1CCCC1c1ccco1 (stereo unspecified) | -4.037
Cc1[nH]ncc1C(=O)N1CCOC(c2cccs2)C1 (stereo unspecified) | 6.058
Cc1[nH]c2ccc(CNC(=O)c3ccc(CN4CCCC4)o3)cc2c1C | 16.58
CC(C)NC(=O)C1CCC2(CCN(Cc3cnn(C)c3)CC2)CO1.O=C(O)C(F)(F)F (stereo unspecified) | -4.372
O=C(O)C1(Cc2ccc(Cl)cc2)CCN(c2ncccc2F)CC1 | 4.468
COCCN(C)C(=O)c1ccc2onc(-c3coc(C)n3)c2c1 | 3.529
CN(Cc1ccco1)C(=O)C1=NN(C)C(=O)CC1 | 140.7
O=C(c1ccc(=O)[nH]c1)N1C[C@@H]2CC[C@H](C1)N(Cc1ccccc1)C2 | 87.59
O=C(O)c1ccnc(SCc2ccccc2)c1 | 93.4
COCCN1CCCC2(CCN(c3nccc4ccccc34)C2)C1=O (stereo unspecified) | 0.09488
CS(=O)(=O)N1CCO[C@@H]2CCN(C(=O)c3cccs3)CC[C@H]21 | -2.724
CCNC(=O)N1CCC(NC(=O)NCCc2cc(F)cc(F)c2)C1 (stereo unspecified) | -1.465

Structure (SMILES) | Percent Effect [%]
Cc1cc(C)n(-c2cncc(N3CCN(C(=O)C(C)(C)C)CC3)n2)n1 | 6.121
Cc1cnn(CCNc2ncnc3c2CCN(CC2CCOC2)CC3)c1 (stereo unspecified) | 11.29
CCC1CN(C(=O)c2ccc(=O)[nH]c2)CCC(=O)N1Cc1ccccc1 (stereo unspecified) | -17.04
O=C(NCc1cnc2n1CCN(CC1CC1)C2)C1CC1.O=C(O)C(F)(F)F | 80.69
CCCc1nnc(NCCc2noc(C3CC3)n2)o1 | 133.3
CCN(Cc1noc(C)n1)C(=O)C(c1cccc(C)c1)N(C)C (stereo unspecified) | 1.236
CC(C)c1nccn1C1CCCN(C(=O)c2cnc[nH]2)C1 (stereo unspecified) | -3.09
CNC(=O)C(C)(C)N1CCC[C@H]1C(=O)NCC1CC1 | 11.03
NC1(C(=O)NCC2CCCN(Cc3cccc4nonc34)C2)CCC1 (stereo unspecified) | -1.452
CC(C)(C)NC(=O)N1CCC(NC(=O)Cc2cccnc2)CC1 | -14.05
Cc1c(C)n(CC(O)CN2CCOCC2)c2c(Cl)cccc12.Cl (stereo unspecified) | 0.7413
O=C1O[C@@H]2CN(Cc3cc4ccccc4o3)C[C@@H]2N1Cc1ccccn1 | 8.786
Cc1cccc(CN2CC3(CCN(C(=O)N(C)C)CC3)OCC2=O)n1.O=C(O)C(F)(F)F | 105.7
Cc1ccc2oc(C(=O)N3CCCC(n4nc(C)cc4C)C3)cc2n1 (stereo unspecified) | -4.167
COCCO[C@@H]1CCN(Cc2csc(C)n2)[C@H]1Cc1ccccc1.O=C(O)C(F)(F)F | -4.722
COCCNC(=O)[C@H]1C[C@@H]2CCN(CCc3ccccc3)C[C@@H]2O1.O=C(O)C(F)(F)F | -51.54
O[C@@H]1C[C@@H](c2nc(-c3ccccc3)no2)N(Cc2cccnc2)C1 | 4.417
COc1ccc(CN2C[C@@H]3CN(Cc4ccoc4)C[C@@H]3C2=O)cc1.O=C(O)C(F)(F)F | -0.9609
Cc1ccc(C2(CN3CCN(Cc4cnc(C)n4C)CC3)CC2)cc1.Cl | 125
CC(Cn1cccn1)NC(=O)NCc1cccs1 (stereo unspecified) | -5.342
COCC(C)(C#N)NC(=O)COc1ccccc1 (stereo unspecified) | -21.26
Cc1cnn(C2CCCN(C(=O)c3c(C)oc4nc[nH]c(=O)c34)C2)c1 (stereo unspecified) | -0.5439
CCc1ccc(C(=O)NC(C)c2ccc(S(C)(=O)=O)c(F)c2)o1 (stereo unspecified) | 2.681
